3CLpro inhibitor = SARS-CoV 3CLpro protease inhibition. recombinant SARS-CoV 3CLpro, quenched FRET peptide cleavage. inhibition, % at 6 µM. hit rate 0.14% among 290,000. P0C6X7; in the data active = inhibition above about 12%
Mtb hypoxia rep = inhibitors of hypoxia-regulated fluorescent reporter in Mycobacterium tuberculosis; M. tuberculosis hypoxia-regulated fluorescent reporter, fluorescence; hit rate 0.1% among 300,000; fluorescence inhibition, % (no concentration beside the values); in the data active = fluorescence inhibition mostly above about 23%, no sharp cut-off; inactive = mostly below about 17%
BJeLR lethal = kills HRASV12-expressing BJeLR cells | BJeLR (HRASV12) viability, CellTiter-Glo ATP luminescence, 48 h | inhibition, % (no concentration beside the values) | hit rate 0.17% among 300,000; in the data active = inhibition above about 50%
PrP 5UTR inh = inhibition of PrP 5' UTR reporter expression. inhibition, % (test concentration not listed). cell-based PrP 5' UTR mRNA reporter, plate reader. hit rate 0.35% among 340,000. AID 488862; in the data active = inhibition above about 52%; also: 0 = median of the neutral control wells
RecA splice inh = inhibitors of M. tuberculosis RecA intein splicing | P9WHJ3 | cell-free RecA intein splicing, fluorescence | inhibition, % (no concentration beside the values) | hit rate 0.75% among 290,000; in the data active = inhibition above about 30%;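 also: 0% = vehicle wells and 100% = reference inhibitor control wells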
Target sequence (P9WHJ3 whole entry, looked up, canonical isoform): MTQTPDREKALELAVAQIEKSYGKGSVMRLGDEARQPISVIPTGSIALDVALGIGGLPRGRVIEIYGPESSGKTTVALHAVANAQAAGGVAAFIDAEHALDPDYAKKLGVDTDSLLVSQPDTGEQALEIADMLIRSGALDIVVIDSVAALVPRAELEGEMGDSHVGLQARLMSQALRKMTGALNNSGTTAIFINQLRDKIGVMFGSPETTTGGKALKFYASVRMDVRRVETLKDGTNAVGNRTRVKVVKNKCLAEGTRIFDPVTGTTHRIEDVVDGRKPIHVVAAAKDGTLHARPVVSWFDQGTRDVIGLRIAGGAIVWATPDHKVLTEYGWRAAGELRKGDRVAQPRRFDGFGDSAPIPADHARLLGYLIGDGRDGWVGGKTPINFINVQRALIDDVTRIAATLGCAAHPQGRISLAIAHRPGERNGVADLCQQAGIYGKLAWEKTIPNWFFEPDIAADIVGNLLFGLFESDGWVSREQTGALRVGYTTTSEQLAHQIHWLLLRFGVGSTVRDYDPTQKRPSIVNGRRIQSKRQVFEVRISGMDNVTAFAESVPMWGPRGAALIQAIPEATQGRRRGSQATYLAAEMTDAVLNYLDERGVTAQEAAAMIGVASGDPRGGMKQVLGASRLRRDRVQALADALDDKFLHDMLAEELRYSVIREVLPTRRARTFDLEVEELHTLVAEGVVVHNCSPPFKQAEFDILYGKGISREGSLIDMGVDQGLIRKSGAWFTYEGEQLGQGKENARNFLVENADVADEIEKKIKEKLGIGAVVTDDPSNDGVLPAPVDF
PrPC surface inh = reduces human prion protein on the cell surface. hit rate 0.43% among 370,000. cell surface PrPC, TR-FRET read-out. P04156. inhibition, % at 13.8 µM; in the data active = inhibition above about 24%; also: 0% = median of the test wells and 100% = reference compound wells
GFP chromophore = counter-screen GFP chromophore formation inhibition. EC50, µM. cell-free GFP chromophore formation, fluorescence. shares compounds with RecA splice inh. hit rate 83% among 2,100; call rule not given here
PrPC TRFRET cf = cell surface PrPC inhibition, TR-FRET confirmation; shares compounds with PrPC surface inh; cell surface PrPC level; inhibition, % at 13.8 µM; hit rate 65% among 1,500; AID 743200; in the data active = inhibition above about 25%
LD9 cytotox = LD9 cell cytotoxicity, PrPc inhibitor counter-screen; inhibition, % at 13.8 µM; AID 743201; hit rate 29% among 1,500; shares compounds with PrPC surface inh; LD9 cells cytotoxicity, luminescence viability; in the data active = inhibition above about 9.5%
Active calls of the source: *; / = no result given. A selection: hits, their analogues and other compounds. The true share with any hit is near 1.4%.

SMILES	3CLpro inhibitor	Mtb hypoxia rep	BJeLR lethal	PrP 5UTR inh	RecA splice inh	PrPC surface inh	GFP chromophore	PrPC TRFRET cf	LD9 cytotox
O=C(NN=Cc1ccccc1C(=O)O)c1ccccc1Br	/	-1	/	/	/	/	/	/	/
O=C(NC1(O)C(=O)c2ccccc2C1=O)c1c(Cl)cccc1Cl	2	2	-5	-22	34*	-4	36*	/	/
O=S(=O)(/C(=C/c1ccc(C(F)(F)F)cc1)c1nc2ccccc2[nH]1)c1ccccc1	-1	4	68*	-71	64*	38*	10*	79*	97*
CC(=O)Nc1ccccc1NC(=O)C/C(C)=N/NC(=O)C(=O)N1CCCCC1	-3	/	-8	-12	85*	-1	10*	/	/
COc1ccccc1C1c2ccc3ccccc3c2Oc2ncn(CCN(C)C)c(=N)c21 (stereo not given)	-11	18	13	/	5	-11	/	/	/
COC(=O)c1ccc(NC(=O)c2nc(S(=O)(=O)Cc3cccc(C)c3)ncc2Cl)cc1	6	/	17	-4	73*	84*	0.57*	46*	96*
Cc1[nH]nc2c1C(c1ccco1)C(C#N)=C(N)O2 (stereo not given)	-5	6	-10	3	58*	-4	26*	/	/
COc1cccc(NC(=O)c2nc(S(C)(=O)=O)ncc2Cl)c1	3	/	25	-24	63*	83*	25*	6	94*
Cc1c(N2C(=O)/C(=C/c3ccccc3)SC2=S)c(=O)n(-c2ccccc2)n1C	7	16	-2	-7	7	-5	/	/	/
OCC1OC(n2ccc3c2ncn2ncnc32)C(O)C1O (stereo not given)	/	/	/	/	/	-6	/	/	/
CC(C)[C@H](NC(=O)OC(C)(C)C)c1nnc(S(=O)(=O)Cc2c(F)cccc2Cl)o1	/	5	-8	-20	56*	30*	23*	28*	66*
Cc1noc(C)c1NC(=O)N(C)CC1Oc2ccc(NC(=O)NC(C)C)cc2C(=O)N(C(C)CO)CC1C (stereo not given)	/	1	/	/	/	/	/	/	/
CCS(=O)(=O)c1ncc(Cl)c(C(=O)Nc2ccc(S(=O)(=O)N3CCC(C)CC3)cc2)n1	4	/	-2	-6	96*	79*	1.4*	38*	100*
CCc1ccc(NC(=O)c2nc(S(=O)(=O)Cc3ccccc3)ncc2Cl)cc1	1	/	35	-20	39*	64*	2.2*	24	96*
N#CC(C#N)=NNc1ccc(-n2ccc(C(F)(F)F)n2)cc1	6	/	59*	-9	79*	32*	6.4*	43*	39*
COC(=O)c1ccc2nc(-c3ccc4c(c3)OCO4)cn2c1	-1	12	-7	39	-2	2	/	/	/
O=C(CCl)Nc1ccc(-c2ccccc2)cc1	9	/	1	-42	75*	-8	24*	/	/
COc1ccc(NC(=O)/C(Cl)=C(/Cl)S(=O)Cc2ccccc2)cn1 (stereo not given)	8	/	27	27	78*	23	6.6*	/	/
Cc1ccc(C2C3C(=O)N(C)C(=O)C3[C@]3(C)C(=O)N(Cc4ccccn4)CC(=O)N23)o1 (stereo not given in full)	/	0	/	/	/	/	/	/	/
COCC(=O)Nc1ncc(S(=O)(=O)c2ccc([N+](=O)[O-])cc2)s1	0	-6	-5	-4	-3	-4	/	/	/
O=C(NCCN1CCOCC1)c1ccc2c(c1)N(Cc1ccc(F)cc1)C(=O)CS2	10	-5	-11	-5	0	2	/	/	/
CCCCNC(=O)C(C#N)=c1sc(=Cc2ccccc2OC(F)F)c(=O)n1CCCOC	/	7	/	/	/	/	/	/	/
CC(C)c1ccc(/C=C(\c2nc3ccccc3[nH]2)S(=O)(=O)c2ccccc2)cc1	3	0	7	-8	80*	43*	9.4*	44*	-7
O=C(CNC(=O)C1COc2ccccc2O1)N/N=C\c1ccccc1Cl (stereo not given)	-1	/	9	-6	0	-1	>38	/	/
COc1ccccc1C(=O)NCCC(=O)Nc1nc2ccccc2[nH]1	/	0	5	-17	6	2	/	/	/
CC(=NNC(=O)c1ccncc1)c1cccs1	/	4	/	/	/	/	/	/	/

Screening data deposited in PubChem by several laboratories.
